Test results published in PubChem BioAssay (Tox21).
Several values for one entry are separate records, joined by “and”; a condition that tells them apart may be missing. Identical values can stand only once. Activity calls are given as the source filed them. Entries that show only a call come without a potency. Calls come from the whole dose curve.

Biological target: Estrogen receptor (Homo sapiens) (UniProt P03372)
Test: qHTS assay to identify small molecule agonists of the estrogen receptor alpha (ER-alpha) signaling pathway (AID 743075);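 note: HEK293 GripTite cells with ER-alpha and UAS-driven beta-lactamase reporter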
Conditions: HEK293 ER-alpha-UAS-bla, beta-lactamase FRET ratio, 18 h; activation: at 70.1 µM (top of the series)
Potency is the fitted concentration of half-maximal effect.

Estrogen receptor (Homo sapiens), sequence (P03372 whole entry, looked up): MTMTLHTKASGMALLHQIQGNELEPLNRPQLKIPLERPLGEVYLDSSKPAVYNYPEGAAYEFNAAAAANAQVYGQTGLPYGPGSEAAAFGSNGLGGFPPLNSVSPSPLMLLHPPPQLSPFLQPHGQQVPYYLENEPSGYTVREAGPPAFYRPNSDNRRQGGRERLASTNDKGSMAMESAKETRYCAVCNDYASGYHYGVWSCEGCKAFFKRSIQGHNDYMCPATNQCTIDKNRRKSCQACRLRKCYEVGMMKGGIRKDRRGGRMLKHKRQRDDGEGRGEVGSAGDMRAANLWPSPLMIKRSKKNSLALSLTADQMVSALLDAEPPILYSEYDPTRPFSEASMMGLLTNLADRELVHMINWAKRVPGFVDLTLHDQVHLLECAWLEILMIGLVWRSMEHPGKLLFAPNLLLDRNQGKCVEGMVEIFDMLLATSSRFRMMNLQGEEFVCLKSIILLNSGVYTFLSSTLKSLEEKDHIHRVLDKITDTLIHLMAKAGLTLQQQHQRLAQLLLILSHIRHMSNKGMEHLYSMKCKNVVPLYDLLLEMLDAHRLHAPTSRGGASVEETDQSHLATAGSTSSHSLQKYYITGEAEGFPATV

How did the Potency turn out when `Cc1ccc(-n2nc(C(C)(C)C)cc2NC(=O)Nc2ccc(OCCN3CCOCC3)c3ccccc23)cc1` was run?
Its Potency is “inactive”.

`Cc1ccc2oc(CN(Cc3ccccc3)C(=O)Nc3c(F)cc(F)cc3F)c(-c3ccc(Cl)cc3)c2c1` was tested. Which Potency did it give?
The Potency was “inactive”.

Which Potency does the source give for `CCCCCCCCOC(=O)c1ccc(O)cc1` here?
Its Potency is 61.4 µM [inconclusive] (active) and 43.7 µM [activator] (active).

How did the Potency turn out when `O=C1C=CC(=O)N1` was run?
Its Potency is “inactive”.

`CC(C)(C)NC(=O)[C@@H]1C[C@@H]2CCCC[C@@H]2CN1C[C@@H](O)[C@H](Cc1ccccc1)NC(=O)[C@H](CC(N)=O)NC(=O)c1ccc2ccccc2n1` was tested. Which Potency did it give?
The Potency was “inactive”.

Which Potency does the source give for `Cc1cccc(CN2CCN(C(c3ccccc3)c3ccc(Cl)cc3)CC2)c1` (stereo not given) here?
Its Potency is “inactive”.

`O=C(Nc1cccc(Cl)c1)OCC#CCCl` was tested. Which Potency did it give?
Its Potency is “inactive”.

With `O=C1c2c(O)ccc(Nc3ccc(CCO)cc3)c2C(=O)c2c([N+](=O)[O-])ccc(O)c21` as the compound, how does the Potency read?
Its Potency is “inactive”.

For `Fc1ccc([C@@H]2CCNC[C@H]2COc2ccc3c(c2)OCO3)cc1`, which Potency is on record?
The Potency was “inactive”.

How did the Potency turn out when `Oc1cccc(-c2c3nc(c(-c4cccc(O)c4)c4ccc([nH]4)c(-c4cccc(O)c4)c4nc(c(-c5cccc(O)c5)c5ccc2[nH]5)CC4)C=C3)c1` was run?
Its Potency is “inactive”.

For `CC(C)n1nc(-c2cc3cc(O)ccc3[nH]2)c2c(N)ncnc21`, which Potency is on record?
Its Potency is “inactive”.

Which Potency does the source give for `N#CSc1ccc(N)c([N+](=O)[O-])c1` here?
Its Potency is “inactive”.

For `COc1ccc(C(=O)/C(Br)=C\C(=O)O)cc1`, which Potency is on record?
The Potency was “inactive”.

`CCCCCCCCCCCCCCCC[N+](C)(C)CCN(Cc1ccc(OC)cc1)c1ncccn1` was tested. Which Potency did it give?
Its Potency is “inactive”.

With `O=C1Cc2cc(CCN3CCN(c4nsc5ccccc45)CC3)c(Cl)cc2N1` as the compound, how does the Potency read?
Its Potency is “inactive”.
